Inconclusive results are not listed. Calls of active or inactive are those of the source. Calls follow the shape of the dose curve; as a rule, active = well fitted inhibition curve with a large enough effect; inconclusive = small, poorly fitted or top-dose-only effect; inactive = no such curve, though single readings can be large or run the other way.
Test: qHTS assay for measurement of the activity of small molecule inhibitors on Zika virus induced Caspase-3 activity in human iPSC derived neural progenitor cells (hNPCs) (AID 1224857); also: nearly all actives have a fitted effect of over 65% in size; as to activity change, negative = inhibition: % of control where 0% means no effect
Details: hNPCs ZIKV-induced caspase-3/7, Caspase-Glo luminescence, 6 h; series mostly up to 45.7 µM; activity change, negative = inhibition: at the top concentration
Summary of the method: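 Human iPSC-derived neural progenitor cells pretreated 1 hr with compounds, then infected with Zika virus (2 FFU/cell) for 6 hours at 37 C. Caspase-3/7 measured by Caspase-Glo luminescence; % inhibition calculated from induction scaled to uninfected (0%) and infected (100%) wells.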
Potency is read from the fitted curve at half-maximal effect.

Row | SMILES | activity change, negative = inhibition | Potency
1 | CNC(=O)c1c(I)c(NC(=O)CCCCC(=O)Nc2c(I)c(C(=O)O)c(I)c(C(=O)NC)c2I)c(I)c(C(=O)O)c1I | -19.1% (inactive) | 
2 | Nc1ncnc2c1ncn2[C@@H]1O[C@H](CO)C(O)[C@H]1O (stereo partly specified) | 4.82% (inactive) | 
3 | N[C@H](CCCP(=O)(O)O)C(=O)O | 4.55% (inactive) | 
4 | OC[C@H]1O[C@@H](n2cnc3c(NC4CCCC4)ncnc32)[C@H](O)C1O (stereo partly specified) | -1.3% (inactive) | 
5 | O=C(Nc1ccc2[nH]ncc2c1)C1CCC1 | -10.8% (inactive) | 
6 | CCCCN(CC)c1nc(C)nc2c1c(C)cn2-c1c(C)cc(C)cc1C | 78.9% (inactive) | 
7 | CN[C@H](CC(C)C)C(=O)N[C@H]1C(=O)N[C@@H](CC(N)=O)C(=O)N[C@H]2C(=O)N[C@H]3C(=O)N[C@H](C(=O)N[C@H](C(=O)O)c4cc(O)cc(O)c4-c4cc3ccc4O)[C@H](O)c3ccc(c(Cl)c3)Oc3cc2cc(c3O[C@@H]2O[C@H](CO)[C@@H](O)[C@H](O)[C@H]2O[C@H]2C[C@](C)(N)[C@H](O)[C@H](C)O2)Oc2ccc(cc2Cl)[C@H]1O | -2.38% (inactive) | 
8 | O=C1NC(O)=NC1(c1ccccc1)c1ccccc1 | -36.4% (inactive) | 
9 | COc1ccc(-c2cc(=O)c3c(O)c(OC)c(OC)cc3o2)cc1O | 1.83% (inactive) | 
10 | Cc1ccc2c(n1)Oc1ccc(C(C)C(=O)OCC(=O)N(C)C)cc1C2 (stereo unspecified) |  | 14.1 µM (active)
11 | COc1ccc(/C=C/c2nc(NCCCN(C)C)c3ccccc3n2)cc1 | 24.8% (inactive) | 
12 | COc1ccccc1CN[C@@H]1CCCN[C@@H]1c1ccccc1 | 11.7% (inactive) | 
13 | O=[N+]([O-])c1ccc(CSc2ncnc3c2ncn3[C@@H]2O[C@H](CO)C(O)[C@H]2O)cc1 (stereo partly specified) | 9.65% (inactive) | 
14 | CC[C@H]1OC(=O)[C@H](C)C(O[C@H]2C[C@@](C)(OC)[C@@H](O)[C@H](C)O2)[C@H](C)[C@@H](OC2O[C@H](C)C[C@H](N(C)C)[C@H]2O)[C@](C)(O)C[C@@H](C)CN(C)[C@H](C)[C@@H](O)[C@]1(C)O (stereo partly specified) | -1.92% (inactive) | 
15 | NS(=O)(=O)c1ccc(-n2nc(C(F)(F)F)cc2-c2ccc(Cl)cc2)cc1 | 25.4% (inactive) | 
16 | S=c1[nH]c(-c2ccccc2)cn1-c1ccccc1 | -17.1% (inactive) | 
17 | COCCOc1cc2nc[nH]c(=O)c2cc1OCCOC | 17.9% (inactive) | 
18 | Cc1cn([C@H]2CC(N=[N+]=[N-])[C@@H](CO)O2)c(=O)[nH]c1=O (stereo partly specified) | -4.27% (inactive) | 

Row | SMILES | activity change, negative = inhibition | Potency
19 | O=c1cc(-c2ccccc2)oc2c(O)c(O)ccc12 | 18.8% (inactive) | 
20 | COc1ccc(Br)cc1S(=O)(=O)NC(=O)/C=C/c1ccccc1Cc1ccc2ccccc2c1 | -18.5% (inactive) | 
21 | O=C1NCc2c1c1c3ccccc3[nH]c1c1[nH]c3ccccc3c21 | 91.1% (inactive) | 
22 | Nc1nc2c(ncn2[C@@H]2O[C@H](CO)[C@@H](O)[C@@H]2O)c(=O)[nH]1 | -17% (inactive) | 
23 | C[C@H](Cc1ccccc1)Nc1ncnc2c1ncn2[C@@H]1O[C@H](CO)C(O)[C@H]1O (stereo partly specified) | 1.31% (inactive) | 
24 | CNC(=O)[C@H]1O[C@@H](n2cnc3c(NCc4cccc(I)c4)ncnc32)[C@H](O)C1O (stereo partly specified) | 33% (inactive) | 
25 | CCNC(=O)[C@H]1O[C@@H](n2cnc3c(N)nc(NCCc4ccc(CCC(=O)O)cc4)nc32)[C@H](O)C1O (stereo partly specified) | 2.68% (inactive) | 
26 | Nc1ccn([C@H]2O[C@H](CO)[C@@H](O)C2(F)F)c(=O)n1 | 20.2% (inactive) | 
27 | CS(=O)(=O)c1ccc(-n2nc(C(F)(F)F)cc2-c2ccc(F)cc2)cc1 | -2.06% (inactive) | 
28 | C=C/C(C)=C/[C@@]1(C)SC(=O)C(C)=C1O | 11.9% (inactive) | 
29 | Fc1ccc2[nH]c(CN3CCN(c4ccccn4)CC3)cc2c1 | -12.5% (inactive) | 
30 | CC[C@H]1OC(=O)[C@H](C)[C@@H](O[C@H]2C[C@@](C)(OC)[C@@H](O)[C@H](C)O2)[C@H](C)[C@@H](O[C@@H]2O[C@H](C)C[C@H](NC)[C@H]2O)[C@](C)(O)C[C@@H](C)CN(C)[C@H](C)[C@@H](O)[C@]1(C)O | 3.6% (inactive) | 
31 | CCC(CO)Nc1nc(NCc2ccccc2)c2ncn(C(C)C)c2n1 (stereo unspecified) | 37.4% (inactive) | 
32 | CCCCC#Cc1nc(NC)c2ncn([C@@H]3O[C@H](CO)[C@@H](O)C3O)c2n1 (stereo partly specified) | 5.81% (inactive) | 
33 | CCNc1nc2c(ncn2[C@H]2C[C@H](O)[C@@H](CO)O2)c(=O)[nH]1 | 4.81% (inactive) | 
34 | Nc1nc2ccc(Cl)cc2n2c(-c3ccccc3)nnc12 | -11.1% (inactive) | 
35 | Nc1nc(Nc2ccccc2)nc2c1ncn2[C@@H]1O[C@H](CO)C(O)[C@H]1O (stereo partly specified) | -17.3% (inactive) | 
36 | Brc1cc2c(cc1[C@H]1Nc3ccccc3[C@H]3C=CC[C@H]31)OCO2 | 24% (inactive) | 
